# Experimental data: PubChem BioAssay AID602233 (National Center for Advancing Translational Sciences (NCATS), 2012)
# In all, about 380,000 compounds went through this assay and about 170 (0.045%) were called active. Only a selection was taken, and actives are over-represented in it overall. A number with no mark means an inactive call. Calls come from the whole dose curve; as a rule, active = well fitted inhibition curve with a large enough effect; inconclusive = small, poorly fitted or top-dose-only effect; inactive = no such curve, though single readings can be large or run the other way.
# Target: Phosphoglycerate kinase, glycosomal (Trypanosoma brucei brucei) (UniProt P07378)
# Assay: qHTS Assay to Find Inhibitors of Phosphoglycerate Kinase; note: nearly all actives have a fitted effect of over 60% in size
# Conditions: PGK/GAPDH coupled, Kinase-Glo luminescence, 60 min; series mostly up to 57.5 µM; activity change, negative = inhibition: at the top concentration
# Source text: Several species of the Trypanosomatidae family of parasitic protozoans cause a spectrum of diseases throughout the tropical and subtropical world. Sleeping sickness, caused by two subspecies of Trypanosoma brucei, is endemic to areas of sub-Saharan Africa, while Chagas disease, a manifestation of Trypanosoma cruzi infection, is prevalent throughout Central and South America. In addition, many species of Leishmania are responsible for a range of cutaneous and visceral diseases, causing ulcers, destructive lesions and kalaazar, a lethal infection of the viscera. Collectively, these organisms infect 30 million people worldwide (~500 million live in endemic areas), and account for ~130,000 deaths annually. Given their debilitating and prevalent nature, trypanosomatid parasites impose a heavy medical, economic and social burden on entire populations, primarily in the developing world. The problem is further exacerbated by the fact that existing treatments have progressed little in the past 50 years, and current drugs show high toxicity and poor efficacy. […] Blood-stream stages of T. brucei are entirely dependent on glycolysis as a source of ATP, and the tricarboxylic acid cycle and oxidative phosphorylation are both repressed. Glycolysis in axenically cultured T. cruzi, representing the intracellular pathogenic stage, is also essential for these parasites. […] Previous studies have shown that the glycolytic enzyme, phosphoglycerate kinase (PGK), is a viable target for drugs to kill these parasites. […] NIH Molecular Libraries Probe Production Network [MLPCN] NIH Chemical Genomics Center [NCGC] MLPCN Grant: R03 MH093212 PI Name: Malcolm Walkinshaw, University of Edinburgh
# 3ul of substrate/PGK buffer (columns 1,2,5-48) are dispensed into Greiner white solid bottom 1536-well assay plates; columns 3-4 receive only TEA buffer as 0x PGK controls. Compounds are then transferred via Kalypsys pin tool equipped with 1536-pin array (10nl slotted pins, V&P Scientific, San Diego, CA). Following addition of compound, 1ul of GAPDH (100nM final concentration, all columns) is added to initiate the reaction (this upstream coupling enzyme is necessary for in-well production of PGK substrate, 1,3-bisphosphoglycerate (1,3-BPG), which is unstable and not commercially available). The plates are then incubated at room temperature for 60 minutes. Kinase-Glo Plus reagent is added (2ul) and plates incubated for 10 minutes, before being transferred to a ViewLux high-throughput CCD imager (PerkinElmer) wherein single end-point measurements of luminescence are acquired using a clear filter. All reagents are diluted in an assay buffer consisting of 100mM TEA (pH 7.6), 5mM MgCl2 and 0.01% Tween-20.
# % is set by controls: 0 for no effect and ±100 for the full control effect; potency is the fitted concentration of half-maximal effect.
# Chain of Phosphoglycerate kinase, glycosomal (Trypanosoma brucei brucei) (P07378 whole entry, looked up): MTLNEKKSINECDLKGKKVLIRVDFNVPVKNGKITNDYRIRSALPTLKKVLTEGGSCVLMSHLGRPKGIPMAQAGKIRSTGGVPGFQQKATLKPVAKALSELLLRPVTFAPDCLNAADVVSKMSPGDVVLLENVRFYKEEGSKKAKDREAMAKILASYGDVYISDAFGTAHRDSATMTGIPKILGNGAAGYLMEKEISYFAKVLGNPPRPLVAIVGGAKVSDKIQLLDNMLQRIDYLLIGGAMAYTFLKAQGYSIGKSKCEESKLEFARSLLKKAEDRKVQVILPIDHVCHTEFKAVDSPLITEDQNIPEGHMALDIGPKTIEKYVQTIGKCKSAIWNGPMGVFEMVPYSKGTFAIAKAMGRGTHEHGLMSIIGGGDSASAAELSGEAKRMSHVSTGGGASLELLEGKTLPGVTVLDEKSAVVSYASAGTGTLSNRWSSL
Compound,"activity change, negative = inhibition [%]",Potency
c1ccc(C2NCc3ccccc3-n3cccc32)cc1 (stereo not given),-1.24,–
N[C@@H](Cc1c[nH]c2ccccc12)c1nnc(SCc2c(F)cccc2Cl)o1,-1.8,–
COc1cccc(N2C(=O)NC(=O)/C(=C\c3ccc([N+](=O)[O-])s3)C2=O)c1,-20,–
COc1ccc(N2C(=O)/C(=C/c3ccco3)C(=O)NC2=S)cc1,–,12.6 µM (active)
O=C1NC(=O)N(Cc2ccco2)C(=O)/C1=C\c1ccc(-c2ccc(F)cc2)o1,-16.2,–
